Dicer processing: blocks human Dicer maturation of pre-miR-21; Q9UPY3; cat-ELCCA pre-miR-21 Dicer processing, chemiluminescence; active compounds read high; z-score at 25 µM; actives 6% (n = 47,000); in the data active = z-score above about 3, passing the limit was not always enough;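 also: higher signal means more uncleaved substrate so more Dicer inhibition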
Target sequence (Q9UPY3 whole entry, looked up): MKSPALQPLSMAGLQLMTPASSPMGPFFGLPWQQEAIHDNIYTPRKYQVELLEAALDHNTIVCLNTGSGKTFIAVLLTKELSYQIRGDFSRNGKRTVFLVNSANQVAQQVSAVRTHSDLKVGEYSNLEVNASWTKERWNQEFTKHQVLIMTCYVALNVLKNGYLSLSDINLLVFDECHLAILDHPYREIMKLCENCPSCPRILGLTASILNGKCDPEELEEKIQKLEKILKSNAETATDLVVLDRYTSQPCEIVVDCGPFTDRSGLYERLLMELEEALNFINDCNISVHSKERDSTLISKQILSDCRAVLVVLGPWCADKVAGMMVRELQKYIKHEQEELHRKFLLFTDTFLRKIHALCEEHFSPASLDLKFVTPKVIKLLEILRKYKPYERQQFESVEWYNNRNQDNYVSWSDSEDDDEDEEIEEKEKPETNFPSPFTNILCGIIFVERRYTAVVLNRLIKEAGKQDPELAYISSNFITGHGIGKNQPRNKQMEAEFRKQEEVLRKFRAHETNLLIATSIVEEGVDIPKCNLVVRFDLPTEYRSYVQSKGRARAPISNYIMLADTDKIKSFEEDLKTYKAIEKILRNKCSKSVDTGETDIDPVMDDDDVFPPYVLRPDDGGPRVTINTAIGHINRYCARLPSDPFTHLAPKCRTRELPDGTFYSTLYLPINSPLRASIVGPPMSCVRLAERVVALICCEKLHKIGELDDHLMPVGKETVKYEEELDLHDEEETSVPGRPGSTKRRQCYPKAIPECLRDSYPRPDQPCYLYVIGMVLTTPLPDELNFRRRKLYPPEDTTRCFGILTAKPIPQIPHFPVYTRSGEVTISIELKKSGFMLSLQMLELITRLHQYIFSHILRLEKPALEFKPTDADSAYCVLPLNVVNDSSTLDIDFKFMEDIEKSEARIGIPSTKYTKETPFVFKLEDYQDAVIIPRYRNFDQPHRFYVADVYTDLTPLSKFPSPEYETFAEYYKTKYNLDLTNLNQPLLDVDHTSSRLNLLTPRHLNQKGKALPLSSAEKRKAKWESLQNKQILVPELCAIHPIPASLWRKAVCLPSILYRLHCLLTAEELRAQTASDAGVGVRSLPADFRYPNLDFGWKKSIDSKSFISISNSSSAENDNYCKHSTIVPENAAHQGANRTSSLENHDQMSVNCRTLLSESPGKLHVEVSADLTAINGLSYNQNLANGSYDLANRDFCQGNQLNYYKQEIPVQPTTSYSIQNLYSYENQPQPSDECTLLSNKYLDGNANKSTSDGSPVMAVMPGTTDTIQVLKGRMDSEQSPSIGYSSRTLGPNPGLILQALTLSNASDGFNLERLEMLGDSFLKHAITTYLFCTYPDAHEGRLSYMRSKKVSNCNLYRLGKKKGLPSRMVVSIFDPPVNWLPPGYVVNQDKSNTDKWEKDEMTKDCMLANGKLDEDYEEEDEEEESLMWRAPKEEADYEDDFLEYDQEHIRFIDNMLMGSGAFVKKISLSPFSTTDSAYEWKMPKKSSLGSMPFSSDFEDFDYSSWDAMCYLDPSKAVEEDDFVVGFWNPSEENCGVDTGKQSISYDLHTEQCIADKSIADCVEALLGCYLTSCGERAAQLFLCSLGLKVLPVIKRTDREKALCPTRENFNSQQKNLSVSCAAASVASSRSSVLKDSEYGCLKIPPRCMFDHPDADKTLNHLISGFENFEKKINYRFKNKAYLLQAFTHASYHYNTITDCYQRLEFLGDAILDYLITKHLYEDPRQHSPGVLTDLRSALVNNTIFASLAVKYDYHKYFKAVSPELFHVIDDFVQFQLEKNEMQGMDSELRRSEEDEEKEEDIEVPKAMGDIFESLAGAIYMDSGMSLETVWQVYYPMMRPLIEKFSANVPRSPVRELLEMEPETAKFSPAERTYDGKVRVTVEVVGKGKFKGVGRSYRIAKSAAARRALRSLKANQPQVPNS
Numbers stand for hits; – = inactive. Shown is part of a subset that was picked to be rich in hits.

SMILES	Dicer processing
CN(C)C(=O)COc1ccc2ccccc2c1	–
Cc1cc(C)c(Nc2nnns2)c(C)c1	–
CCOC(=O)c1cc([N+](=O)[O-])ccc1Oc1cncc(Cl)c1	–
O=C1NCCCCC1NS(=O)(=O)c1cccs1 (stereo unspecified)	–
N#Cc1cc2c(nc1SCC(=O)Nc1ccc(S(=O)(=O)Nc3nccs3)cc1)CCCC2	–
O=C(O)c1cccc2c1NC(c1ccc(F)cc1)C1C3CCC(C3)C21 (stereo unspecified)	–
CCOC(=O)Oc1cc2oc(=O)sc2cc1Cl	–
Cc1ccc(/C(O)=C2/C(=O)C(=O)N(c3ccccc3)C2=S)cc1	–
COc1ccccc1C1SCCN1S(=O)(=O)c1ccc(Cl)cc1 (stereo unspecified)	–
Cc1ccc(NC(=O)NN2CC(=O)N(c3ccc(Cl)cc3)CC2=O)cc1	–
COc1ccccc1NC(=S)NNC(=O)NNC(=S)Nc1ccccc1OC	4.43
O=C1c2oc3ccccc3c(=O)c2C(c2cccc(Oc3ccccc3)c2)N1c1ccccn1 (stereo unspecified)	4.26
CCOC(=O)CC1Sc2ccccc2N=C1SCC(=O)Nc1ccc(Cl)cc1 (stereo unspecified)	–
COc1ccccc1Oc1ccc(C(F)(F)F)cc1NC(=O)NC(=O)c1ccccc1F	–
S=c1[nH]nc2nc(-c3ccccc3)c(-c3ccccc3)nn12	–
Cc1cccc(Cl)c1NC(=S)NN	–
Cc1ccc(Sc2ccc(/C=C3/SC(=S)NC3=O)cc2[N+](=O)[O-])cc1	4.6
COc1ccc(-c2cc(C(F)(F)F)nc(SCCC(=O)N3CCCC3)n2)cc1	3.3
CCC/C(O)=C(/C=Nc1ccccc1C(=O)OC)C(=O)OCC	3.2
O=C(O)c1c[nH]c2cc(Cl)cc(Cl)c2c1=O	–
COc1ccc(C(=O)c2oc3ccc4ccccc4c3c2C)cc1	–
Cc1c(C(=O)N(Cc2cccs2)C2CCS(=O)(=O)C2)oc2ccccc12 (stereo unspecified)	–
C=CCNc1nc2c(c(=O)[nH]c(=O)n2C)n1Cc1ccc(F)cc1	–
Cc1nn(-c2ccc([N+](=O)[O-])cc2)c(N)c1C(N)=S	–
COC(=O)c1cc(O)c(C(=O)OC)s1	–
SMILES	Dicer processing
COC(=O)c1sc(NC(C)=O)nc1C	–
COC(=O)c1ccccc1OCC(O)Cn1c[n+](C)c2cc(C)c(C)cc21 (stereo unspecified)	–
CCOc1cc(CNCc2cccnc2)cc(Cl)c1OCc1cccs1	–
COc1ccc(CNCc2cc(Br)ccc2OC)cc1	–
CCCCCCCNC(=O)Cn1cnc2c1c(=O)n(C)c(=O)n2C	4
Cc1cccnc1Nc1nc(-c2ccncc2)cs1	–
Cc1cccn2cc(-c3cccc(S(=O)(=O)N4CCOCC4)c3)nc12	–
CC(C)(C)c1oncc1C(=O)Oc1ccc([N+](=O)[O-])cc1	–
COc1ccccc1/C=C/c1nc2cc(Cl)ccc2c(=O)o1	–
O=C(N1CCN(c2ccccc2)CC1)N1c2ccccc2Sc2ccccc21	–
CCN1C(=O)C2(/C(=C(/O)c3ccc(C)c(F)c3)C(=O)C(=O)N2CCOC)c2ccccc21 (stereo unspecified)	8.73
c1ccc(CNc2nnc3c4ccccc4c4ccccc4c3n2)cc1	–
Cc1c(Cl)cccc1-n1c(CCc2ccc(O)cc2)n[nH]c1=S	–
CC1(C)O[C@H]2O[C@H](C(O)CO)[C@H](O)[C@H]2O1 (stereo partly specified)	–
CCNC(=S)NNC(=O)c1c(C)nc2ccccn12	–
NNC(=O)Cc1csc2nc(-c3ccccc3)nn12	–
O=C(O)CSCC(=O)NCc1csc2ccccc12	4.35
N#Cc1nc(COc2ccccc2Cl)oc1NCCN1CCOCC1	–
CCCCCSc1nnc(N)s1	4.6
CCn1cc(C(=O)O)c(=O)c2cc(F)c(N3CCN(S(=O)(=O)c4ccc(Cl)cc4)CC3)cc21	3.5
CC(C)NC(=O)N1CCN(c2ccc(C(F)(F)F)cc2[N+](=O)[O-])CC1	–
Brc1ccc(OCc2nc(-c3ccncc3)no2)cc1	–
COc1cccc(OC)c1NC(=O)NC(=O)c1c(OC)c(Br)cc([N+](=O)[O-])c1OC	–
Clc1ccc(/C=N\Nc2nc3ccccc3nc2/C=C/c2cccs2)cc1	–
CCc1ccc(CN(C)CCc2ccccn2)cc1	–
SMILES	Dicer processing
CCCN1C(=O)C2(/C(=C(/O)c3ccc(OC)cc3)C(=O)C(=O)N2CCCOC)c2ccccc21 (stereo unspecified)	3.1
CCCNc1nc2c(c(=O)n(C)c(=O)n2C)n1Cc1cccc2ccccc12	–
CCCN1C(=O)C2(/C(=C(/O)c3ccc(C)cc3)C(=O)C(=O)N2CCN(C)C)c2ccccc21 (stereo unspecified)	–
CCCc1c(Cc2c(F)cccc2Cl)c(=O)oc2cc(OS(C)(=O)=O)ccc12	–
Cn1c(=O)c2cn(-c3ccc(Cl)cc3)cc2n(C)c1=O	–
C=CCNc1nc2c(c(=O)[nH]c(=O)n2C)n1CC(O)CO (stereo unspecified)	–
CC(N)=NCCCn1ccnc1	–
COc1ccc(-c2cc3nccc(-c4ccc5c(c4)N(C)C(=O)CO5)n3n2)cc1	–
CC1=C(C(N)=O)C(c2ccccc2Cl)n2nnnc2N1 (stereo unspecified)	–
CC1=N/C(=C\c2cc(F)cc(F)c2)C(=O)O1	–
N#Cc1cc(F)cc(F)c1NC(=O)c1cccs1	–
Oc1ccc(Cl)cc1C1=NN2C(C1)c1ccccc1OC2c1ccsc1 (stereo unspecified)	6.7
Cn1nc([N+](=O)[O-])nc1Sc1nnc(-c2ccccc2Br)o1	–
COc1ccc(/C=N/NC(=S)NN)cc1	–
CCOC(=O)c1ccc2c(c1)[C@@H]1C=CC[C@@H]1[C@H](c1ccc(C(=O)O)cc1)N2	–
CCCCC1(CNc2ccc(C)c([N+](=O)[O-])c2)C(=O)N(c2ccccc2)N(c2ccccc2)C1=O	–
O=C1CC(c2cccs2)CC2=C1C(c1cccc(Cl)c1)n1c(nc3ccccc31)N2 (stereo unspecified)	–
Nc1cccc2[nH]c(-c3ccccc3)nc12	3.9
COc1c(-c2ccccc2)oc2ccccc2c1=O	–
O=C(Nc1ccc(Br)cc1)c1cc2n(n1)C(C(F)(F)F)CC(c1cccs1)N2 (stereo unspecified)	–
Cn1c(=O)c2c(ncn2CC(=O)Nc2ccc3c(c2)OCCO3)n(C)c1=O	–
CNC(=S)Nc1cc(C(F)(F)F)cc(C(F)(F)F)c1	–
COc1ccc(C2c3c(oc4cc(C)c(C)cc4c3=O)C(=O)N2c2ccc(C)cn2)cc1OC (stereo unspecified)	–
CSc1ccc(-c2ncnn2-c2cccc(Cl)c2)cc1	–
COC(=O)Cc1cc(=O)n(-c2nc3ccccc3[nH]2)[nH]1	4.62
CSC(=NC(C)(C)CO)Nc1c(C)cccc1C	4.75

Screening results as filed in PubChem.
